# Data as given in publication PMC12864922, “TDP-43 directly inhibits mRNA accumulation in neurites through modulation of mRNA stability”.
# The full ranking holds about 9,900 sequences; the median of “r (bound/input frequency ratio)” is about 0.7, and the highest 2% start at about 6.5. This is one part of a sample in which the highest values are shown more often than they occur.
# B1: ENSMUSG00000029636.434|Wasf3 (ssRNA)
# RNA: GGGAGUUCUACAGUCCGACGAUCGCUUCGAUAUCCGCAUGCUAGUGGAUUGGUGGGUGAGUGGAUAGGUGAAUGGAUGAUAGGUGGUGGAUGGUUGAGUGGGUGGAUUCAUGAUGGAUGGAUGGAUGGAUGGAUGGAUGGAUGGAUGGAUGAGUGGAUGGAUAAUAGGUUGAUGGGUGGAUAGGUAGAUGAGUGAAUAGAUAGAUAUAGAUCAGUGGGAGGAUUGGAAAGUAGGUGAAUGAAUGGAUGGCAGAUAGAUGGAUCAAUUACAGAUGGAUGGAUGCAUGGAAUAGAUAGGUGGAUGCUCUUGCGGUCGCACUAGUGUGGAAUUCUCGGGUGUCAAGG
# B2: ENSMUSG00000029636.425|Wasf3 (ssRNA)
# RNA: GGGAGUUCUACAGUCCGACGAUCGCUUCGAUAUCCGCAUGCUAAGGUGGGUAAGUAGCUAGGUGGAUGGGUGGGUGGAUACAUGGAUGAGUGGAUGGGUGGAUUGGUGGGUGAGUGGAUAGGUGAAUGGAUGAUAGGUGGUGGAUGGUUGAGUGGGUGGAUUCAUGAUGGAUGGAUGGAUGGAUGGAUGGAUGGAUGGAUGGAUGAGUGGAUGGAUAAUAGGUUGAUGGGUGGAUAGGUAGAUGAGUGAAUAGAUAGAUAUAGAUCAGUGGGAGGAUUGGAAAGUAGGUGAAUGAAUGGAUGGCUCUUGCGGUCGCACUAGUGUGGAAUUCUCGGGUGUCAAGG
# B3: ENSMUSG00000029636.431|Wasf3 (ssRNA)
# RNA: GGGAGUUCUACAGUCCGACGAUCGCUUCGAUAUCCGCAUGCUAACAUGGAUGAGUGGAUGGGUGGAUUGGUGGGUGAGUGGAUAGGUGAAUGGAUGAUAGGUGGUGGAUGGUUGAGUGGGUGGAUUCAUGAUGGAUGGAUGGAUGGAUGGAUGGAUGGAUGGAUGGAUGAGUGGAUGGAUAAUAGGUUGAUGGGUGGAUAGGUAGAUGAGUGAAUAGAUAGAUAUAGAUCAGUGGGAGGAUUGGAAAGUAGGUGAAUGAAUGGAUGGCAGAUAGAUGGAUCAAUUACAGAUGGAUGGAUGCAUCUCUUGCGGUCGCACUAGUGUGGAAUUCUCGGGUGUCAAGG
# B4: ENSMUSG00000029636.433|Wasf3 (ssRNA)
# RNA: GGGAGUUCUACAGUCCGACGAUCGCUUCGAUAUCCGCAUGCUAGGAUGGGUGGAUUGGUGGGUGAGUGGAUAGGUGAAUGGAUGAUAGGUGGUGGAUGGUUGAGUGGGUGGAUUCAUGAUGGAUGGAUGGAUGGAUGGAUGGAUGGAUGGAUGGAUGAGUGGAUGGAUAAUAGGUUGAUGGGUGGAUAGGUAGAUGAGUGAAUAGAUAGAUAUAGAUCAGUGGGAGGAUUGGAAAGUAGGUGAAUGAAUGGAUGGCAGAUAGAUGGAUCAAUUACAGAUGGAUGGAUGCAUGGAAUAGAUAGGCUCUUGCGGUCGCACUAGUGUGGAAUUCUCGGGUGUCAAGG
# B5: ENSMUSG00000029636.423|Wasf3 (ssRNA)
# RNA: GGGAGUUCUACAGUCCGACGAUCGCUUCGAUAUCCGCAUGCUAGAUGGGUGGGUUAGGUGGGUAAGUAGCUAGGUGGAUGGGUGGGUGGAUACAUGGAUGAGUGGAUGGGUGGAUUGGUGGGUGAGUGGAUAGGUGAAUGGAUGAUAGGUGGUGGAUGGUUGAGUGGGUGGAUUCAUGAUGGAUGGAUGGAUGGAUGGAUGGAUGGAUGGAUGGAUGAGUGGAUGGAUAAUAGGUUGAUGGGUGGAUAGGUAGAUGAGUGAAUAGAUAGAUAUAGAUCAGUGGGAGGAUUGGAAAGUAGGUGACUCUUGCGGUCGCACUAGUGUGGAAUUCUCGGGUGUCAAGG
# B6: ENSMUSG00000029636.424|Wasf3 (ssRNA)
# RNA: GGGAGUUCUACAGUCCGACGAUCGCUUCGAUAUCCGCAUGCUAUGGGUUAGGUGGGUAAGUAGCUAGGUGGAUGGGUGGGUGGAUACAUGGAUGAGUGGAUGGGUGGAUUGGUGGGUGAGUGGAUAGGUGAAUGGAUGAUAGGUGGUGGAUGGUUGAGUGGGUGGAUUCAUGAUGGAUGGAUGGAUGGAUGGAUGGAUGGAUGGAUGGAUGAGUGGAUGGAUAAUAGGUUGAUGGGUGGAUAGGUAGAUGAGUGAAUAGAUAGAUAUAGAUCAGUGGGAGGAUUGGAAAGUAGGUGAAUGAAUCUCUUGCGGUCGCACUAGUGUGGAAUUCUCGGGUGUCAAGG
# B7: ENSMUSG00000029636.422|Wasf3 (ssRNA)
# RNA: GGGAGUUCUACAGUCCGACGAUCGCUUCGAUAUCCGCAUGCUAUGAGUGGAUGGGUGGGUUAGGUGGGUAAGUAGCUAGGUGGAUGGGUGGGUGGAUACAUGGAUGAGUGGAUGGGUGGAUUGGUGGGUGAGUGGAUAGGUGAAUGGAUGAUAGGUGGUGGAUGGUUGAGUGGGUGGAUUCAUGAUGGAUGGAUGGAUGGAUGGAUGGAUGGAUGGAUGGAUGAGUGGAUGGAUAAUAGGUUGAUGGGUGGAUAGGUAGAUGAGUGAAUAGAUAGAUAUAGAUCAGUGGGAGGAUUGGAAAGUCUCUUGCGGUCGCACUAGUGUGGAAUUCUCGGGUGUCAAGG
# B8: ENSMUSG00000029636.426|Wasf3 (ssRNA)
# RNA: GGGAGUUCUACAGUCCGACGAUCGCUUCGAUAUCCGCAUGCUAGUAAGUAGCUAGGUGGAUGGGUGGGUGGAUACAUGGAUGAGUGGAUGGGUGGAUUGGUGGGUGAGUGGAUAGGUGAAUGGAUGAUAGGUGGUGGAUGGUUGAGUGGGUGGAUUCAUGAUGGAUGGAUGGAUGGAUGGAUGGAUGGAUGGAUGGAUGAGUGGAUGGAUAAUAGGUUGAUGGGUGGAUAGGUAGAUGAGUGAAUAGAUAGAUAUAGAUCAGUGGGAGGAUUGGAAAGUAGGUGAAUGAAUGGAUGGCAGAUACUCUUGCGGUCGCACUAGUGUGGAAUUCUCGGGUGUCAAGG
# B9: ENSMUSG00000029636.436|Wasf3 (ssRNA)
# RNA: GGGAGUUCUACAGUCCGACGAUCGCUUCGAUAUCCGCAUGCUAGUGAGUGGAUAGGUGAAUGGAUGAUAGGUGGUGGAUGGUUGAGUGGGUGGAUUCAUGAUGGAUGGAUGGAUGGAUGGAUGGAUGGAUGGAUGGAUGAGUGGAUGGAUAAUAGGUUGAUGGGUGGAUAGGUAGAUGAGUGAAUAGAUAGAUAUAGAUCAGUGGGAGGAUUGGAAAGUAGGUGAAUGAAUGGAUGGCAGAUAGAUGGAUCAAUUACAGAUGGAUGGAUGCAUGGAAUAGAUAGGUGGAUGGGUGGUGGCUAGCUCUUGCGGUCGCACUAGUGUGGAAUUCUCGGGUGUCAAGG
# Molecular target: TDP-43 (Homo sapiens, UniProt Q13148 1-414)
# Sequence (Q13148 whole entry): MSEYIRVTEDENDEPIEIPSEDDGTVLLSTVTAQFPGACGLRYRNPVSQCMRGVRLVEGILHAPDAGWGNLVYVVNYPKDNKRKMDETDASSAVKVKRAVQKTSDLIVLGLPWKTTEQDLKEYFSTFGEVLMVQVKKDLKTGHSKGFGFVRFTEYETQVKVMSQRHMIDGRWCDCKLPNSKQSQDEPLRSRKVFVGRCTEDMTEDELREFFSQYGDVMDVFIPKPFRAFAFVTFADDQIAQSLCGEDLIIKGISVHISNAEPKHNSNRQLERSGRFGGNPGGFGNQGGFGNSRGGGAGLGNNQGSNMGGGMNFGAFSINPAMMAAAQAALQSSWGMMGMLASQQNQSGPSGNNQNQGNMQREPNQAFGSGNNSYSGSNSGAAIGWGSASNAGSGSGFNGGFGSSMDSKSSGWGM
# Test: RNA Bind-n-Seq with designed 260-mer pool; 25 mM Tris-HCl, 150 mM KCl, 3 mM MgCl2, BSA (printed 500 mg/mL), 20 units/mL SUPERase IN; pH not stated; 500 nM RNA pool, 1 h, 4 C; TDP-43 5, 50, 500 nM; high values mean tight binding
# Settings: protein: recombinant; tags: SBP (GST cleaved off with PreScission; pGEX-GST-SBP)
# Summary of the method: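 Streptavidin beads captured recombinant SBP-tagged TDP-43 at 5, 50 or 500 nM, and the beads were incubated for 1 h at 4 °C with 500 nM of an in vitro-transcribed pool of 260-nt 3′ UTR oligos in 25 mM Tris-HCl, 150 mM KCl, 3 mM MgCl2, BSA and SUPERase IN. After washing, bound RNA was eluted with biotin, reverse transcribed, PCR-amplified and sequenced. Binding is reported as R, the mapped-read-normalized abundance of each oligo in the bound sample divided by its abundance in the input. Two independent protein batches served as duplicates.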
row,Binder,binding signal
1,B1,7.94 R (bound/input frequency ratio)
2,B2,3.86 R (bound/input frequency ratio)
3,B3,6.71 R (bound/input frequency ratio)
4,B4,4.32 R (bound/input frequency ratio)
5,B5,4.57 R (bound/input frequency ratio)
6,B6,1.66 R (bound/input frequency ratio)
7,B7,11.2 R (bound/input frequency ratio)
8,B8,3.58 R (bound/input frequency ratio)
9,B9,6.61 R (bound/input frequency ratio)
